Experimental data as given in ChEMBL document CHEMBL3433997, “St. Jude Leishmania screening dataset” (2016).

Experiments:
Type in all cases: functional
[1] = molecular target: Solute carrier family 2, facilitated glucose transporter member 1 (Homo sapiens) (UniProt P11166); assay: ST_JUDE_LEISH: Cytotoxicity at 2uM final concentration against transgenic Leishmania Mexicana promastigotes LmGLUT1 that are glucose transport deficient and complemented with the human glucose transporter GLUT1. Activity is measured by DNA content using SYBR green in vitro
Solute carrier family 2, facilitated glucose transporter member 1 (Homo sapiens), sequence (P11166 whole entry): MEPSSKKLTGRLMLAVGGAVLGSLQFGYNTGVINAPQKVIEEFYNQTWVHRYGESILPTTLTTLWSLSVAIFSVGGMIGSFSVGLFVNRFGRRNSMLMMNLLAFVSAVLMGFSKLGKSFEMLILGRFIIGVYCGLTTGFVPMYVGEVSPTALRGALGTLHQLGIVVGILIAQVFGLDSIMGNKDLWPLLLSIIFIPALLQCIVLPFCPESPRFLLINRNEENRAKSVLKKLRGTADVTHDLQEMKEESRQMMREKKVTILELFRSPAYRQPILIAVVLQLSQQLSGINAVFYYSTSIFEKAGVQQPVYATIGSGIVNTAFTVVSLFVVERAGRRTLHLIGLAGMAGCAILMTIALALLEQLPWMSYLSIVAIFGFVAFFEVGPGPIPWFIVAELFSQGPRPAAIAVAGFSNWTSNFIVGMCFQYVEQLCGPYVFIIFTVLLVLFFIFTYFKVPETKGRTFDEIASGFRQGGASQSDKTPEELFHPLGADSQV

[2] = molecular target: Hexose transporter 1 (Plasmodium falciparum) (UniProt O97467); assay: ST_JUDE_LEISH: Cytotoxicity at 2uM final concentration against transgenic Leishmania Mexicana promastigotes LmPfHT that are glucose transport deficient and complemented with the Plasmodium falciparum hexose transporter. Activity is measured by DNA content using SYBR green in vitro
[3] = molecular target: Glucose transporter (Leishmania mexicana) (UniProt O61059); assay: ST_JUDE_LEISH: Cytotoxicity at 2uM final concentration against transgenic Leishmania Mexicana promastigotes LmGT2 that are glucose transport deficient and complemented with the L. Mexicana glucose transporter 2. Activity is measured by DNA content using SYBR green in vitro

| Structure (SMILES) | inhibition [1] | inhibition [2] | inhibition [3] |
| --- | --- | --- | --- |
| Cc1ccc(/C=C/C(=O)NCCCCCN2CCCN(C(=O)Nc3ccc(Cl)c(Cl)c3)CC2)cc1 | 1.97% | 2.34% | 4.4% |
| O=c1cc(NCCCNC2CCOc3c(I)cc(Cl)cc32)[nH]c2ccccc12 (stereo not drawn) | 2.44% | 4.6% | 1.03% |
| COc1ccc(Cn2c(Nc3cccc(C(F)(F)F)c3)nc3cc(C(=O)NCCN4CCCC4)ccc32)cc1Cl | 0.36% | -0.47% | 0.72% |
| CN1CCCN(Cc2cccc(-c3cccc(NC(=O)c4cccc(Cl)c4)c3)c2)CC1 | 13.4% | 9.81% | 9.71% |
| CCCCCCCc1ccc(-c2c(C)[nH]c(C)c(Cl)c2=O)cn1 | 0.84% | 1.55% | 0.07% |
| CC(C)Cc1c(O)nc(SCCN2CCOCC2)[nH]c1=O | -0.96% | 1.54% | -0.43% |
| O=C(Nc1cccc(F)c1)N1CCC(CN2CCOC(c3ccccc3)(c3ccccc3)C2)CC1 | 3.49% | 4.01% | 5% |
| O=C(Nc1ccc(C(=O)Nc2cccc(C3=NCCN3)c2)cc1)Nc1ccc(C2=NCCN2)cc1 | -1.17% | 0.34% | -0.6% |
| CCC(=O)N[C@@H]1CN[C@@H](C#Cc2cc3c(Nc4ccc(OCc5cccc(F)c5)c(Cl)c4)ncnc3s2)C1 | 2.02% | 0.3% | 1.72% |
| COc1cccc(CN2Cc3ccccc3OC3(CCN(Cc4c[nH]c5cnccc45)CC3)C2)c1 | -0.87% | -0.52% | 0.59% |
| CCCCCC(C)C(C)c1cc(O)c2c(c1)OC(C)(C)CC2c1cc[n+]([O-])cc1 (stereo not drawn) | 3.19% | 4.07% | 4.64% |
| O=C(Cc1ccccc1)NC(CCN1CCC(N(C2CC2)S(=O)(=O)c2cccc(C(F)(F)F)c2)CC1)c1ccc(Cl)c(Cl)c1 (stereo not drawn) | 5.55% | 3.86% | 3.73% |
| O=C(COc1ccccc1Cl)N1CCc2cc3nccc(N4CCN5CCC[C@H]5C4)c3cc21 | 6.5% | 5.14% | 6.01% |
| CCCCNCc1ccc(-c2nc(CN(Cc3ccc(Cl)c(Cl)c3)S(=O)(=O)c3ccc(NC(C)=O)cc3)cs2)cc1 | 2.51% | 0.43% | 2.51% |
| CCOc1cc(C(=O)N[C@@H](Cc2ccccc2)[C@H](O)CNCc2cc(OC)cc(OC)c2)cc(N2CCCCS2(=O)=O)c1 | 0.3% | -0.68% | -1.52% |
| CCc1ccccc1N1CCN(CCCC(=O)c2ccc(NC(=O)c3cc(Cl)cc(Cl)c3)cc2)CC1 | 3.17% | 4.43% | 3.44% |

| Structure (SMILES) | inhibition [1] | inhibition [2] | inhibition [3] |
| --- | --- | --- | --- |
| CCOC(=O)C1=C(C)N=c2sc(=Cc3cc(Cl)ccc3O)c(=O)n2C1c1cc(OC)c(OC)cc1Br (stereo not drawn) | 7% | 6.74% | 11.5% |
| COc1ccc(Nc2nc(N/N=C/c3ccc(-c4ccc([N+](=O)[O-])cc4)o3)nc(Nc3ccccc3)n2)cc1 | 14.4% | 10.6% | 9.94% |
| c1ccc(CCNCc2ccc(-c3ccc(CNc4ccc5ncccc5c4)cc3)cc2)cc1 | 9.9% | 1.61% | 2.13% |
| O=C(N[C@H]1CCN(CCc2ccc(O[C@H]3CCNC3)cc2)C1)c1ccc(Cl)c(Cl)c1 | 14.2% | 10.1% | 14.5% |
| N[C@@H](Cc1ccc(O)cc1)C(=O)NC(c1ccccc1)c1c(O)ccc2ccccc12 (stereo partly drawn) | -0.12% | -0.91% | -0.99% |
| Cc1ccc([S+]([O-])Cc2ccc(Cl)cc2)cc1 (stereo not drawn) | -0.22% | -0.65% | 1.2% |
| C=CCc1cc(Cc2cnc(N)nc2N)cc(CCC)c1O | -0.63% | -0.27% | -0.78% |
| Cc1cc(-c2cc(Cl)ccc2Cl)no1 | -2.71% | 0.03% | -0.72% |
| Cn1nc(-c2ccc(S(=O)(=O)N3CCC(CCN4CCC(c5c[nH]c6ccccc56)CC4)CC3)s2)cc1C(F)(F)F | 1.21% | 6.6% | 2.13% |
| COc1ccc2nccc([C@@H](O)CN3CCC(NCc4ccc(OC)c(NC(C)=O)c4)CC3)c2c1 | 0.33% | -2.04% | -1.41% |
| CCc1ccc(S(=O)(=O)Nc2ccc(CCN3CCC(N4CCCCC4)CC3)cc2)cc1 | 13.9% | 14.9% | 11.4% |
| COc1ccc2nccc([C@@H](O)CN3CCC(NCc4ccc5cccc(O)c5n4)CC3)c2n1 | 5.63% | 11.5% | 0.77% |
| COc1ccc(CNC(=O)c2cnc3c(O)cccc3c2Nc2cccc(NC(=O)c3ccc(Cl)c(Cl)c3)c2)cc1 | 74.7% | 78.8% | 76.6% |
| COc1cccc(-c2cc(C(=O)Nc3cc(Oc4ccc(O)cc4)cc([N+](=O)[O-])c3)on2)c1 | 9.09% | 8.76% | 3.98% |
| CC(C)(C)c1cc(CN2CCN(Cc3ccccc3)CC2)cc(C(C)(C)C)c1O | 1.34% | 2.9% | 2.7% |
